A1 inhib – blocks A1 activity; MEF A1-2A-BIM cells, caspase-Glo luminescence, 3 h; percent of clofoctol signal, DMSO as zero; 21,000 tested, 0.51% active; AID 2241; caspase activation, % (no concentration beside the values);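 active means most replicate scores above 10, or exactly half above 10 with mean activity above 10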;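 further: effector caspase 3 and 7 activity cleaving a DEVD luciferin substrate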
* = called active by the depositor. The full list was thinned out, with hits kept by preference.

SMILES	A1 inhib
COC[C@H]1OC(=O)c2coc3c2[C@@]1(C)C1=C(C3=O)[C@@H]2CCC(=O)[C@@]2(C)C[C@H]1OC(C)=O	62*
C/C=C(/C)C(=O)O[C@H]1C(C)=C2[C@H]([C@@H]1OC(=O)CCCCCCC)[C@@](C)(OC(C)=O)C[C@H](OC(=O)CCC)[C@@]1(O)[C@H]2OC(=O)[C@@]1(C)O	12*
CO[C@H]1[C@H](O)[C@H](O[C@H]2CC[C@]3(C)C4CC[C@]5(C)[C@H](C6=CC(=O)OC6)CC[C@]5(O)C4CC[C@@H]3C2)O[C@@H](C)[C@@H]1O[C@@H]1O[C@H](CO[C@@H]2O[C@H](CO)[C@@H](O)[C@H](O)[C@H]2O)[C@@H](O)[C@H](O)[C@H]1O (stereo not given in full)	-1
COc1cc2c(c(OC)c1OC)-c1cc3c(cc1[C@H](OC(C)=O)[C@H]1COC(=O)[C@@H]1C2)OCO3	3
C[C@H]1O[C@@H](O[C@H]2C[C@@H](O)[C@]3(CO)C4C(CC[C@]3(O)C2)[C@@]2(O)CC[C@H](C3=CC(=O)OC3)[C@@]2(C)C[C@H]4O)[C@@H](O)[C@@H](O)[C@H]1O (stereo not given in full)	-1
CCn1cnc2c(Nc3cccc(Cl)c3)nc(N[C@@H]3CCCC[C@@H]3N)nc21	26*
NC1=C(C(=O)OCc2ccccc2)C2(C(=O)Nc3ccc(Br)cc32)C2=C(O1)C(=O)CCC2 (stereo not given)	0
CO[C@H]1[C@H](O)[C@H](O[C@H]2CC[C@]3(C)C4CC[C@]5(C)[C@H](C6=CC(=O)OC6)CC[C@]5(O)C4CC[C@@H]3C2)O[C@@H](C)[C@@H]1O (stereo not given in full)	0
C=C1C(=O)O[C@@H]2/C=C(/C)CC/C=C(/C)C[C@@H](OC(=O)/C(=C/CO)CO)C12 (stereo not given in full)	1
CCN1CC2(COC)CCC(O)C34C5CC6C(OC)CC(O)(C5C6O)C(C(OC)C23)C14 (stereo not given)	0
C/C=C(/C)C(=O)O[C@H]1C(C)=C2[C@H]([C@@H]1OC(=O)CCCCC)[C@@](C)(OC(C)=O)C[C@H](OC(=O)CCC)[C@@]1(O)[C@H]2OC(=O)[C@@]1(C)O	2
COc1cc[n+](OC(=O)N2CCCCC2)c(C)c1	0
CO[C@H]1[C@H](O)[C@H](O[C@H]2CC[C@]3(C)C4CC[C@]5(C)C(C6=CC(=O)OC6)CC[C@]5(O)C4CC[C@@H]3C2)O[C@@H](C)[C@@H]1O (stereo not given in full)	1
COC(=O)[C@@]1(O)C[C@@H]2O[C@@]1(C)n1c3ccccc3c3c4c(c5c6ccccc6n2c5c31)C(=O)NC4	13*
Cc1ccc(NC(=O)c2cccc(OC(=O)N(C)c3ccccc3)c2)cc1C	-2
N#CC1(P(=S)(c2ccccc2)c2ccccc2)CCCC1	-2
CN(C)C(=O)Oc1cccc(N)c1	1
O=C1NC(=O)C(=Cc2cn(Cc3ccccc3)c3ccccc23)C(=O)N1	33*
CC(=O)O[C@H]1CC[C@]2(C=O)[C@H]3CC[C@]4(C)[C@@H](C5=CC(=O)OC5)CC[C@]4(O)[C@@H]3CC[C@]2(O)C1	0
CCNCC(O)c1cccc(OC(=O)c2ccccc2C)c1 (stereo not given)	0
C[C@@H]1O[C@@H](O[C@H]2[C@H](O)[C@@H](O)[C@H](O[C@@H]3C=C4CC[C@@H]5C(CC[C@]6(C)[C@@H](c7ccc(=O)oc7)CC[C@]56O)[C@@]4(C)CC3)O[C@@H]2CO)[C@H](O)[C@H](O)[C@H]1O (stereo not given in full)	2
COc1ccc2c(c1OC)C(=O)O[C@H]2[C@H]1c2cc3c(cc2CCN1C)OCO3	1
CO/C1=C/C(C)=C/[C@@H](C)[C@@H](O)[C@@H](C)C/C(C)=C/C=C\[C@H](OC)[C@@H]([C@@H](C)[C@@H](O)[C@H](C)[C@@]2(O)C[C@@H](O)[C@H](C)[C@@H](C(C)C)O2)OC1=O	0
CCCCc1nc2ccccc2c(=O)n1-c1ccc(C)cc1	-1
C[C@H]1CC[C@@H]2[C@@H](C)[C@H]3[C@H](C[C@H]4[C@@H]5CC=C6CC(O[C@@H]7O[C@H](CO)[C@@H](O)[C@H](O[C@@H]8O[C@H](CO)[C@@H](O)[C@H](O)[C@H]8O)[C@@H]7O[C@@H]7O[C@@H](C)[C@H](O)[C@@H](O)[C@H]7O)CC[C@]6(C)[C@H]5CC[C@]34C)N2C1 (stereo not given in full)	-2
SMILES	A1 inhib
CSc1ncccc1C1=N/C(=C\N(C)C)C(=O)O1	1
C=CC1CN2CCC3(C(=O)Nc4ccccc43)C2CC1/C(=C/OC)C(=O)OC (stereo not given)	1
CCN(CC)c1nc2ccccc2c(=O)n1-c1ccccc1	0
CCc1ccc(CN2CCN(Cc3ccc(CC)cc3)CC2)cc1	0
CC(C)[C@]12O[C@H]1[C@@H]1O[C@]13[C@]1(O[C@H]1C[C@H]1C4=C(CC[C@@]13C)C(=O)OC4)[C@@H]2O	16*
CC1(C)C(C(=O)Nc2ccc(S(=O)(=O)c3ccc(NC(=O)C4C(C)(C)C4(C)C)cc3)cc2)C1(C)C	0
CN(C)C(=O)Oc1nnc(SCCS(=O)(=O)c2ccc(F)cc2)n1-c1ccccc1	0
CCN(CC)CCc1c(C)c2ccc(O)cc2oc1=O	2
CC(=O)OC[C@]12CCC(C)=C[C@H]1O[C@@H]1[C@H](O)[C@@H](OC(C)=O)[C@@]2(C)[C@]12CO2	16*
CC(=O)NC1C(OC2OC(CC(O)C3OC(n4ccc(=O)[nH]c4=O)C(O)C3O)C(O)C(O)C2NC(=O)/C=C/CCCCCCCCCC(C)C)OC(CO)C(O)C1O (stereo not given)	3
CCC(C)N=Cc1c(O)[nH]c(=O)[nH]c1=O (stereo not given)	0
c1ccc2c(CNCCc3c[nH]c4ccccc34)cccc2c1	0
Cc1cc(Br)c(NC(=O)C2C(C)(C)C2(C)C)c(Br)c1	0
CCOC(=O)C1=C(CN2CC=C(c3ccccc3)CC2)NC(=O)NC1c1ccc(OC)cc1 (stereo not given)	0
CC1C/C=C/C2C3OC3(C)C(C)C3C(Cc4ccccc4)NC(=O)C23OC(=O)O/C=C/C(C)(O)C1=O (stereo not given)	16*

Screens from PubChem BioAssay.
